# Where “and” joins values, the source holds several entries; their conditions need not be identical. Identical values can stand only once. Compounds without any hit were thinned out: in the full panel of roughly 83,000, 20% have a hit.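 Treatment: one concentration, 48 hours, 96-well format. Scoring: percent growth, with anything below 10 considered active.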 A number with no mark means an inactive call. Calls of active or inactive are those of the source.
# Assays:
# Experiment in all cases: NCI-60 one-dose screen, 48 h (100 = growth as untreated, 0 = no growth, -100 = all killed)
# Settings in all cases: 10 µM unless noted
# SR leukemia = tested on: SR leukemia
# RPMI-8226 leukemia = tested on: RPMI-8226 leukemia
# OVCAR-8 ovarian = tested on: OVCAR-8 ovarian
# OVCAR-5 ovarian = tested on: OVCAR-5 ovarian
# OVCAR-4 ovarian = tested on: OVCAR-4 ovarian
# SK-OV-3 ovarian = tested on: SK-OV-3 ovarian
# IGROV1 ovarian = tested on: IGROV1 ovarian
# OVCAR-3 ovarian = tested on: OVCAR-3 ovarian
# HS 578T breast = tested on: HS 578T breast
# NCI/ADR-RES ovarian = tested on: NCI/ADR-RES ovarian
# T-47D breast = tested on: T-47D breast
# BT-549 breast = tested on: BT-549 breast
# MDA-MB-435 melanoma = tested on: MDA-MB-435 melanoma
# SW-620 colon = tested on: SW-620 colon
# MCF7 breast = tested on: MCF7 breast
# HCT-116 colon = tested on: HCT-116 colon
# HCC-2998 colon = tested on: HCC-2998 colon
# KM12 colon = tested on: KM12 colon
SMILES,growth (SR leukemia),growth (RPMI-8226 leukemia),growth (OVCAR-8 ovarian),growth (OVCAR-5 ovarian),growth (OVCAR-4 ovarian),growth (SK-OV-3 ovarian),growth (IGROV1 ovarian),growth (OVCAR-3 ovarian),growth (HS 578T breast),growth (NCI/ADR-RES ovarian),growth (T-47D breast),growth (BT-549 breast),growth (MDA-MB-435 melanoma),growth (SW-620 colon),growth (MCF7 breast),growth (HCT-116 colon),growth (HCC-2998 colon),growth (KM12 colon)
BrC1=C(Br)C(Br)(Br)C(Br)=C1Br,9.34% (active),20.8%,62.8%,97.2%,104%,108%,98.3%,104%,118%,75.2%,77.9%,88.9%,75.6%,80.1%,50%,65.1%,103%,103%
O=C1C(=C(O)c2ccccc2)C(=O)c2ccccc21,115%,94.3%,105%,104%,101%,101%,106%,109%,120%,108%,103%,95.7%,103%,111%,102%,102%,109%,104%
COc1cc(N=Nc2ccc(O)c3ncccc23)c2ncccc2c1,7.54% (active),31.7%,17.1%,59.8%,17.4%,43.3%,27.4%,30.3%,33.9%,-1.77% (active),20.2%,39%,42.4%,30.5%,27.5%,19.4%,36.3%,28.1%
COc1ccc(-c2[nH]c3ccccc3c2-c2ccc(OC)cc2)cc1,6.13% (active),24.1%,86.1%,62.6%,61%,61.7%,88.2%,12.9%,49.5%,36.2%,41.1%,90.9%,-33.1% (active),37.1%,16.2%,24.4%,32.3%,16.6%
COc1ccc(C(=O)N/N=C/c2ccc(O)cc2O)cc1Nc1ccnc(C(F)(F)F)c1,35.3%,41.7%,23.1%,46.3%,31.7%,19.7%,26.8%,78.5%,55.4%,64%,21.6%,55.6%,32.7%,35.8%,21.9%,15.6%,40.9%,69.4%
[2H]C([2H])([2H])Oc1cc(F)ccc1/C=C/C(=O)/C=C(/C=C/c1ccc(F)cc1OC([2H])([2H])[2H])OB(F)F,41.7%,3.53% (active),4.99% (active),104%,17.5%,101%,12%,10.5%,46.3%,1.89% (active),33.1%,36.8%,16.5%,22.3%,20.1%,-11.1% (active),56%,61.6%
c1ccc(-c2cc(-c3cc(-c4ccccc4)on3)no2)cc1,61.6%,88.1%,74.6%,77.1%,96.7%,109%,63.6%,127%,116%,69.7%,85.2%,99.4%,102%,51.5%,49.1%,41.8%,94.2%,92.8%
C=C1C(=O)O[C@@H]2[C@H]3[C@H](COC(C)=O)[C@@H](OC(C)=O)C[C@H]3C(=C)[C@@H](O)C[C@@H]12,72.6%,76%,92.1%,97.2%,110%,108%,101%,80.9%,92.4%,98.6%,90.5%,94.2%,101%,84.4%,76.8%,75.7%,109%,99.8%
Cc1nc2cccc(NCCCCC(=O)NO)c2c(=O)n1-c1ccccc1,29.4%,36.1%,39.5%,31.1%,68.7%,50.8%,58.2%,68.1%,55.2%,75.3%,54.5%,86.8%,53.8%,47.5%,57.9%,27.3%,82%,73.8%
Nc1ccc(/C=N/Nc2ccnc3c(N)cccc23)c2cccnc12,-28.2% (active),-30.3% (active),-30% (active),13.9%,-51.4% (active),97.2%,88.4%,-85.5% (active),-17% (active),9.25% (active),-39.5% (active),-37.2% (active),-84.1% (active),-28.3% (active),-47.1% (active),-93.1% (active),41.5%,0.438% (active)
Cc1ccccc1SSc1ccccc1C,65.4%,98.5%,84.1%,75.5%,94.5%,96.9%,84.6%,120%,97.7%,86.4%,101%,83.9%,110%,55%,56.1%,55%,128%,96.9%
O=C1C(c2c[nH]c3ccccc23)=C(c2coc3cc(Br)ccc23)C(=O)N1O,90.5%,89.8%,106%,105%,115%,98.8%,85.2%,102%,94.5%,105%,77.5%,103%,103%,102%,80.6%,96.7%,100%,97.9%
CCOc1ccc(C(=O)Cc2ccccc2)cc1,93.4% and 92.3%,106% and 95%,109% and 106%,103% and 109%,105% and 106%,121% and 117%,116% and 110%,120% and 125%,107%,107% and 104%,98% and 100%,113% and 116%,106% and 102%,108% and 110%,103% and 104%,107% and 110%,106% and 98.2%,116% and 110%
Cc1nonc1-c1ccc2c(c1)OCO2,104%,94.1% and 91.7%,98.2% and 96.7%,111% and 121%,108% and 97.2%,97.3% and 107%,108% and 116%,101% and 105%,107% and 145%,97.7%,88.5% and 98.4%,111% and 115%,89.9% and 109%,105% and 107%,99.6% and 98.3%,112% and 98.5%,100% and 107%,95.4% and 116%
CC12OC(CC(O)C1O)n1c3ccccc3c3c4c(c5c6ccccc6n2c5c31)C(=O)N(CCN1CCOCC1)C4=O (stereo not drawn),1.71% (active),6.35% (active),17%,24.7%,22.9%,-8.93% (active),5.73% (active),20.8%,23.1%,15.4%,-5.19% (active),22.6%,21.7%,16%,4.28% (active),14.1%,6.48% (active),14.6%
NC1=CC(=O)c2cccnc2C1=O,-27% (active),-25.7% (active),-5.58% (active),-70.8% (active),-84.5% (active),58%,-53.7% (active),-1.02% (active),-10.3% (active),1.37% (active),-34.4% (active),9.57% (active),-95.5% (active),-80% (active),-55.5% (active),-56.4% (active),59.9%,58.9%

# From PubChem BioAssay (NCI)
